# ChEMBL document CHEMBL4808148, “HDAC6 screening dataset using tau-based substrate in an enzymatic assay yields selective inhibitors and activators” (2021)
# The whole screen tested about 5,600 compounds, of which about 390 (7%) showed an effect of 50% or more. Many of the other results were omitted from the sample, so strong results are more common in it than they were.
# Key:
# [1] = target: T1, Protein deacetylase HDAC6 (Homo sapiens) (UniProt Q9UBN7); settings: at 10 µM
# T1 sequence (whole entry): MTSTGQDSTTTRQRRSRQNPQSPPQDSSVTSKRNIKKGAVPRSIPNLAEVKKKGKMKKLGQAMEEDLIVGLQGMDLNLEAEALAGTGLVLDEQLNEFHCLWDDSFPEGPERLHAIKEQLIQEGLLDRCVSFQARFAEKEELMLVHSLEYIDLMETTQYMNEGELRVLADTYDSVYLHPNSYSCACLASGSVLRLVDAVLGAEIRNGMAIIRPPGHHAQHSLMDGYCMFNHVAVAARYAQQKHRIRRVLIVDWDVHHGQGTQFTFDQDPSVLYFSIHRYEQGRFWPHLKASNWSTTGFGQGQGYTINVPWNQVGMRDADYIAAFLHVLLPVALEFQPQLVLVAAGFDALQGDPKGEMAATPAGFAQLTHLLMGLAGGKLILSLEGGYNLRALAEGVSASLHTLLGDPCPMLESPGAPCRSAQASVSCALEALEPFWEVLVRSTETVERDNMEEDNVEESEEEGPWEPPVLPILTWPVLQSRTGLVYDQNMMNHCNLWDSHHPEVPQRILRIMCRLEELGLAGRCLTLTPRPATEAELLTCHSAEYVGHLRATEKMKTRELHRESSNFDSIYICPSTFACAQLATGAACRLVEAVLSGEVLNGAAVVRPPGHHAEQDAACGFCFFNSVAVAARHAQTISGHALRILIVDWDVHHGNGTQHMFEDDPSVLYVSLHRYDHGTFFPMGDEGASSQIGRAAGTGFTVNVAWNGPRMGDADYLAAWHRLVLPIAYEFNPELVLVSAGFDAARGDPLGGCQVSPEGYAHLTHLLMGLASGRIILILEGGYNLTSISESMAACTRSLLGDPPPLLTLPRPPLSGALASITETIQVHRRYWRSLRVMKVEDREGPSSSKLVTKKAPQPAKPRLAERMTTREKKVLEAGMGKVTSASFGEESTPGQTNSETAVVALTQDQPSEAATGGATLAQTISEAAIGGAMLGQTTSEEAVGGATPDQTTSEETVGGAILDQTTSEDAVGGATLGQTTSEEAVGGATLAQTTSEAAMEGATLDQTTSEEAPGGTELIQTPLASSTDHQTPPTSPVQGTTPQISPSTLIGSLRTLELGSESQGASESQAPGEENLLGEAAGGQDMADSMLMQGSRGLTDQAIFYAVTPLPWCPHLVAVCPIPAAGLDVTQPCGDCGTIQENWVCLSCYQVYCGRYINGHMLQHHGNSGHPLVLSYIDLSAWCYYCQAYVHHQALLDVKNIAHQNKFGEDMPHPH
# [2] = target: Protein deacetylase HDAC6 (Homo sapiens) (UniProt Q9UBN7); settings: at 10 µM; remark: listed apart in the source
Molecule,inhibition [1] [%],inhibition [2] [%]
CC[N+](CC)(CC)CCOc1ccc(/C=C/c2ccccc2)cc1,-4.16,
CN(C)CCC=C1c2ccccc2C=Cc2ccccc21,63.9,
CC(C)NC(=O)N1CC[C@H](NC2=Nc3cc(F)ccc3N(CC(F)F)c3ccc(Cl)cc32)C1,29.2,
Cc1cc(N)c2ccccc2[n+]1CCCCCCCCCC[n+]1c(C)cc(N)c2ccccc21,-8,
O=C(NCC(=O)N1CCCC1)Nc1ccc2cnccc2c1,-7.55,
Cc1ccc(F)c(NC(=O)Nc2ccc(-c3cccc4[nH]nc(N)c34)cc2)c1,94.5,
O=C(O)c1cc(O)c2c(c1)C(=O)c1cccc(O)c1C2=O,24.6,
O=C(O)[C@H]1O[C@H](Oc2cc3oc(-c4ccccc4)cc(=O)c3c(O)c2O)[C@H](O)[C@@H](O)[C@@H]1O,61.7,
O=C1[C@H]2CCCC[C@H]2C(=O)N1CCCCN1CCN(c2nsc3ccccc23)CC1,9.58,
C/C(=N\N=C(/S)N/N=C(\S)Nc1ccccc1Cl)c1ccccn1,41.4,
C=C(C)[C@@H]1CC[C@]2(C(=O)O)CC[C@]3(C)[C@H](CC[C@@H]4[C@@]5(C)CC[C@H](OC(=O)CC(C)(C)C(=O)O)C(C)(C)[C@@H]5CC[C@]43C)[C@@H]12,26.3,
Cn1cc(-c2ccncc2)c(-c2ccc(OCc3ccc4ccccc4n3)cc2)n1,4.18,
Nc1nc(NCCc2ccc(O)cc2)nc2nc(-c3ccco3)nn12,67.5,
CC(C)(COP(=O)(O)OP(=O)(O)OC[C@H]1O[C@@H](n2cnc3c(N)ncnc32)[C@H](O)[C@@H]1OP(=O)(O)O)[C@@H](O)C(=O)NCCC(=O)NCCS,15.2,
C[C@@H]1O[C@@H](O[C@H]2[C@H](Oc3cc(O)c4c(c3)O[C@H](c3ccc(O)cc3)CC4=O)O[C@H](CO)[C@@H](O)[C@@H]2O)[C@H](O)[C@H](O)[C@H]1O,11.8,
NS(=O)(=O)c1cc2c(cc1Cl)N=C(CSCc1ccccc1)NS2(=O)=O,78.4,
OCCOCCN1CCN(C(c2ccccc2)c2ccc(Cl)cc2)CC1 (centres undefined),89.5,
COc1cc(CN(CCN)C(=O)c2cccs2)ccc1OCc1ccccc1,-2.87,
C[C@@H](CN1CCC(n2c(=O)[nH]c3cc(Cl)ccc32)CC1)NC(=O)c1ccc2ccccc2c1,8.37,
CCN(CC)CCCN(c1ccccc1)C1Cc2ccccc2C1,9.47,
Cc1cc2nc3ccc(N(C)C)cc3[s+]c2cc1N,60.9,
COC(=O)Nc1ccc(-c2nc(N3CCOCC3)c3cnn(C4CCN(Cc5cccnc5)CC4)c3n2)cc1,-1.91,
N[C@H](C(=O)O)c1ccc(O)cc1,4.75,
NC(=O)c1ccc([N+](=O)[O-])cc1Cl,8.11,
COc1cccc(OC)c1OCCNCC1COc2ccccc2O1 (centres undefined),-6.9,

Molecule,inhibition [1] [%],inhibition [2] [%]
COc1cc(N)c(Cl)cc1C(=O)CCC1CCN(CCNS(C)(=O)=O)CC1,-6.48,
COc1cc(OC)cc(C(=O)NNC(=O)Nc2cccc3ccccc23)c1,9.39,
CC(C)=CCC[C@](C)(O)[C@H]1CC[C@]2(C)[C@@H]1[C@H](O)C[C@@H]1[C@@]3(C)CC[C@H](O[C@@H]4O[C@H](CO)[C@@H](O)[C@H](O)[C@H]4O[C@@H]4O[C@H](CO)[C@@H](O)[C@H](O)[C@H]4O)C(C)(C)[C@@H]3CC[C@]12C,11.5,
Cc1cc(C)cc(NC(=O)Nc2ccc(OS(N)(=O)=O)cc2)c1,44.5,
CC(C)Cc1ccc(C(C)C(=O)NO)cc1 (centres undefined),49.7,
Cc1cc(O)c(C(=O)N[C@@H](C(=O)N[C@@H]2C(=O)N3C(C(=O)O)=C(CSc4nnnn4C)CS[C@H]23)c2ccc(O)cc2)cn1,29,
COc1ccc(OC)c(CN(C(C)=O)c2cc(F)ccc2Oc2ccccc2)c1,1.27,
C=C1/C(=C\C=C2/CCC[C@]3(C)[C@@H]([C@H](C)CC[C@@H](O)C(C)C)CC[C@@H]23)C[C@@H](O)C[C@@H]1O,24.3,
N[C@@H]1CCCN(c2c(/C=C3\SC(=O)NC3=O)cccc2-c2ccccc2)C1,104,
Cn1cnc([N+](=O)[O-])c1Sc1ncnc2[nH]cnc12,12.8,
CC(C(=O)O)c1ccc(C(=O)c2cccs2)cc1 (centres undefined),-7.49,
O=c1[nH]c([C@@H]2CCCN2)nc2c1oc1ccc(Cl)cc12,-8.21,
Cc1ccc(Oc2ccccc2-c2csc(N=C3NCCCN3)n2)c(C)c1,38.2,
N#Cc1ccncn1,5.74,
N#C/C(=C\c1ccc(O)c(O)c1)C(=O)OCCc1cccs1,40.4,
C[C@H](N)[C@H](O)c1cccc(O)c1,1.85,
C[C@]12CCC(=O)C=C1CC[C@@H]1[C@@H]2[C@@H](O)C[C@@]2(C)[C@H]1CC[C@]2(O)C(=O)CO,12,
O=[N+]([O-])c1ccc2c(c1)S(=O)(=O)C=C2,20.7,
CCc1cc(-c2[nH]nc(C)c2-c2ccc3c(c2)OCCO3)c(O)cc1O,8.29,
"AUROTHIOGLUCOSE, CHEMBL1697725",,8.56
COc1c(Nc2ccc(S(C)(=O)=O)nc2C)ncnc1OC1CCN(C(=O)OC(C)C)CC1,42.5,
O=c1ncn2nc(Sc3ccc(F)cc3F)ccc2c1-c1c(Cl)cccc1Cl,36.3,
O=S(=O)(N[C@H](CO)C(C(F)(F)F)C(F)(F)F)c1ccc(Cl)s1,9.08,
O=C(NCCS(=O)(=O)c1ccc(C(F)(F)F)cn1)c1ccc(Cl)cc1,-5.62,
